Screens (PubChem BioAssay)
This is one part of a sample in which hits are shown more often than they occur.
IDE exosite inh – displaces the probe from the exo-site of human IDE; purified IDE, FL-6b probe fluorescence polarization; hits give low values; 17,000 tested, 6.3% active; P14735; z-score at 20 µM;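 active = z-score of -3 or lower, meaning strong loss of probe binding signal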;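 also: His-tagged human IDE residues 42-1019 made in E. coli with 30 nM FL-6b probe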
Numbers stand for hits.

Screening O=C(c1ccccn1)N1CC[C@@H]2[C@@H](CO)Nc3ccc(Br)cc3[C@@H]21 returned IDE exosite inh inactive.
`OC[C@H]1[C@@H](c2ccc(C#CC3CCCC3)cc2)[C@@H]2CN(CCC(F)(F)F)CCCCN12` gave IDE exosite inh inactive.
For OC[C@@H]1[C@@H](c2ccc(C#Cc3ccccc3)cc2)[C@@H]2CN(CC3CCOCC3)CCCCN12 the results were IDE exosite inh inactive.
For COc1cccc(-c2ccc([C@H]3[C@H]4CN(C(=O)CN5CCOCC5)CC(=O)N4[C@H]3CO)cc2)c1 the results were IDE exosite inh inactive.
Screening Cc1ccc(-c2ccc([C@H]3[C@H](CO)N4C(=O)CN(C(=O)CN5CCOCC5)C[C@@H]34)cc2)cc1 returned IDE exosite inh inactive.
`O=C(Cc1cccnc1)N1CC(=O)N2[C@H](CO)[C@H](c3ccc(/C=C/c4ccccc4)cc3)[C@@H]2C1` gave IDE exosite inh -5.1.
Screening C/C=C/c1ccc([C@H]2[C@@H](CO)N(C(=O)CC)[C@H]2CN(C)S(C)(=O)=O)cc1 returned IDE exosite inh inactive.
Screening O=C(NC[C@H]1N[C@H](CO)[C@H]1c1ccc(-c2ccccc2F)cc1)c1ccccn1 returned IDE exosite inh -4.68.
`C/C=C/c1ccccc1[C@H]1[C@@H](CO)N(C(=O)NC2CCCCC2)[C@H]1C#N` gave IDE exosite inh inactive.
For O=C(c1ccc(F)cc1)N1CCCCN2[C@@H](CO)[C@H](c3ccc(C#CC4(O)CCCC4)cc3)[C@@H]2C1 the results were IDE exosite inh inactive.
Screening O=C(CN1CCOCC1)N1CC(=O)N2[C@@H](CO)[C@H](c3ccc(-c4cccc(F)c4)cc3)[C@@H]2C1 returned IDE exosite inh inactive.
Screening COCC(=O)N1CCCCN2[C@@H](CO)[C@H](c3ccc(-c4ccc(OC)cc4)cc3)[C@@H]2C1 returned IDE exosite inh inactive.
`CO[C@@H]1CN(C)C(=O)c2cc(NS(=O)(=O)c3cccc(Cl)c3)ccc2OC[C@H](C)NC[C@H]1C` gave IDE exosite inh inactive.
COc1cccc(-c2ccc([C@@H]3[C@@H](CO)N4C(=O)CN(C(=O)NC(C)C)C[C@H]34)cc2)c1 was read as IDE exosite inh -3.5.
Screening O=C(C[C@@H]1C=C[C@@H](NC(=O)C2CCC2)[C@H](CO)O1)NC1CCCCC1 returned IDE exosite inh inactive.
`C[C@@H]1CCCCO[C@H](CN(C)C(=O)Nc2cccc3ccccc23)[C@@H](C)CN([C@@H](C)CO)C(=O)c2cc(NC(=O)CCC(F)(F)F)ccc2O1` gave IDE exosite inh inactive.
For CC(C)NC(=O)N1CCCCN2[C@H](CO)[C@H](c3ccc(C#Cc4ccccc4)cc3)[C@@H]2C1 the results were IDE exosite inh -9.8.
Screening OC[C@H]1[C@@H](c2ccc(-c3ccccc3)cc2)[C@H]2CN(CCC(F)(F)F)CCCCN21 returned IDE exosite inh inactive.
For O=C(C1CCOCC1)N1CC(=O)N2[C@H](CO)[C@@H](c3ccc(C#CC4CC4)cc3)[C@@H]2C1 the results were IDE exosite inh inactive.
`COc1ccccc1-c1ccc([C@@H]2[C@@H](C#N)N(C(=O)C3CCC3)[C@H]2CO)cc1` gave IDE exosite inh -5.2.
CN1C(=O)c2cc(NC(=O)Nc3ccc(Cl)cc3)ccc2OC[C@H]2O[C@H](CC(=O)NCCN3CCCCC3)CC[C@H]21 was read as IDE exosite inh inactive.
COc1ccc2c3c(n(C)c2c1)[C@H](CO)N(Cc1cccc(F)c1)CC31CCN(C(=O)Cc2ccccc2)CC1 was read as IDE exosite inh -3.7.
`O=C(C[C@H]1CC[C@@H]2[C@H](COC[C@H](O)CN2C(=O)Nc2cc(Cl)cc(Cl)c2)O1)N1CCOCC1` gave IDE exosite inh inactive.
`C/C=C/c1ccc([C@@H]2[C@H](CO)N(C(=O)C3CCC3)C23CN(C(=O)NC(C)C)C3)cc1` gave IDE exosite inh inactive.
`CO[C@@H]1CC[C@H]2CCN(C)C(=O)[C@H](C)CN(C)C(=O)c3cc(C#N)ccc3OC[C@@H]1O2` gave IDE exosite inh inactive.
`C/C=C/c1ccc([C@H]2[C@@H](CO)N(C(C)=O)C23CN(C(=O)NC2CCCCC2)C3)cc1` gave IDE exosite inh inactive.
Screening COc1ccc(-c2ccc([C@@H]3[C@H]4CNCC(=O)N4[C@H]3CO)cc2)cc1 returned IDE exosite inh inactive.
For COCC(=O)NC[C@H]1N[C@H](CO)[C@H]1c1ccc(C2=CCCCC2)cc1 the results were IDE exosite inh inactive.
COCC(=O)N1[C@H](C#N)[C@H](c2ccccc2-c2cccc(F)c2)[C@H]1CO was read as IDE exosite inh inactive.
`CN(C)C(=O)c1ccc(-c2ccc([C@@H]3[C@@H](CO)N4CCCCN(Cc5ccncc5)C[C@@H]34)cc2)cc1` gave IDE exosite inh inactive.
O=C(c1cccc(F)c1)N1CCCCN2[C@H](CO)[C@@H](c3ccc(-c4cccnc4)cc3)[C@H]2C1 was read as IDE exosite inh inactive.
Screening O=C(c1ccccn1)N1CC(=O)N2[C@H](CO)[C@@H](c3ccc(C#Cc4ccccc4)cc3)[C@H]2C1 returned IDE exosite inh -9.4.
`COc1ccc(-c2ccc([C@@H]3[C@H]4CN(CC5CCOCC5)CCCCN4[C@H]3CO)cc2)cc1` gave IDE exosite inh inactive.
For Cn1cnc(S(=O)(=O)N2CCCCN3[C@H](CO)[C@H](c4ccc(-c5ccccc5)cc4)[C@@H]3C2)c1 the results were IDE exosite inh inactive.
Screening CNC[C@H]1Oc2c(NS(=O)(=O)c3ccc(Cl)cc3)cccc2C(=O)N([C@@H](C)CO)C[C@@H]1C returned IDE exosite inh inactive.
Screening C/C=C/c1ccc(C2[C@H]3CNC[C@@H]2N3S(=O)(=O)Cc2ccccc2)cc1 (stereo not given in full) returned IDE exosite inh inactive.
For CC(=O)N1CCCCN2[C@H](C1)[C@H](c1ccc(C#Cc3ccccc3F)cc1)[C@@H]2CO the results were IDE exosite inh -4.7.
Cc1ccccc1-c1ccc([C@H]2[C@@H](CO)N3CCCCN(S(=O)(=O)Cc4ccccc4)C[C@@H]23)cc1 was read as IDE exosite inh inactive.
`Cc1noc(C)c1S(=O)(=O)Nc1ccc2c(c1)CC(=O)N([C@H](C)CO)C[C@@H](C)[C@H](CN(C)Cc1ccc(Oc3ccccc3)cc1)O2` gave IDE exosite inh inactive.
`Cc1cccc(-c2ccc([C@H]3[C@@H](CO)N4CCCCN(S(=O)(=O)c5cn(C)cn5)C[C@@H]34)cc2)c1` gave IDE exosite inh inactive.
Screening COc1cccc(-c2ccc([C@@H]3[C@@H](CO)N4C(=O)CN(C(=O)CN5CCOCC5)C[C@H]34)cc2)c1 returned IDE exosite inh -3.8.
CCCNC(=O)N1CC(=O)N2[C@H](CO)[C@@H](c3ccc(C#Cc4cccc(F)c4)cc3)[C@@H]2C1 was read as IDE exosite inh -6.4.
`COc1cccc(CN2C[C@@H]3N[C@H](C2)C3c2ccc(-c3ccncc3)cc2)c1` (stereo not given in full) gave IDE exosite inh inactive.
Screening OC[C@H]1[C@@H](c2ccc(C#CC3(O)CCCC3)cc2)[C@@H]2CN(Cc3ccccc3F)CCCCN12 returned IDE exosite inh inactive.
Screening CN(C[C@@H]1N[C@H](CO)[C@@H]1c1ccc(C2=CCCC2)cc1)S(C)(=O)=O returned IDE exosite inh inactive.
Cc1ccccc1-c1ccc([C@@H]2[C@H](CO)N3CCCCN(CC4CC4)C[C@@H]23)cc1 was read as IDE exosite inh -9.6.
For CS(=O)(=O)N1CC2(C1)[C@@H](c1ccccc1)[C@@H](CO)N2Cc1ccccc1 the results were IDE exosite inh inactive.
`O=C(C[C@H]1C=C[C@H](NC(=O)CCN2CCCCC2)[C@@H](CO)O1)Nc1nccs1` gave IDE exosite inh inactive.
